# Among all 48,000 compounds or so, about 13,000 (27%) showed an effect of 50% or more. This is one part of the list.
# System: Wolbachia pipientis
# Test: Anti-Wolbachia Cell-Based Screen
# Format: functional
# Parameters: scale not given: in the data most compounds retested in dose-response had high values
# Details: 5 µM
row,Structure (SMILES),Percent Effect
1,COC1CCCN(C(=O)NCC(F)F)C1 (configuration not stated),-0.267%
2,COCCn1cc(NC(=O)NC(C)c2ccc(Cl)s2)cn1 (configuration not stated),1.705%
3,O=C1O[C@@H]2CN(Cc3ccccn3)C[C@@H]2N1CCCc1ccc(F)cc1,2.234%
4,Cc1n[nH]cc1CNCC(c1cccc(F)c1)N(C)C (configuration not stated),-5.12%
5,CC(C)N(C)Cc1cc(=O)n2c(n1)CN(C(=O)c1cnccn1)CCC2,114.9%
6,O=C(NCc1ccc(CN2CCCCC2)cc1)Nc1cccnc1,-23.63%
7,Cc1nc(C(Cc2ccsc2)NC(=O)CCN2CCOCC2)sc1C (configuration not stated),158.4%
8,O=C(NC1CCN(c2snc3ccccc23)CC1)C1CCC1,9.197%
9,CC1=Nc2c(c(=O)[nH]n2C(C)C)C(c2ccc(F)c(F)c2)S1 (configuration not stated),0.5897%
10,CC(C)(C(=O)NCc1ccc(C#N)cc1)n1cc(Br)cn1,9.719%
11,Cn1cc(CN2CCCC(Cn3cc(CCCO)nn3)C2)cn1 (configuration not stated),-7.109%
12,O=S1(=O)CCCN(Cc2ccccc2OCC(F)(F)F)CC1,7.623%
13,CNC(=O)COc1ccccc1CNC1CCc2nc(C)nn2C1 (configuration not stated),-0.6489%
14,COCc1nc(CNC2CCN(C(C)C)CC2)no1,-1.626%
15,Cc1ccc(-c2cc(C(=O)N(C)Cc3noc4c3CCCC4)[nH]n2)s1,126%
16,COc1cc(-c2cccc3c2OC(CN)C3)ccc1O (configuration not stated),12.42%
17,Cc1ccc(-c2noc([C@@H]3C[C@H](NC(=O)NC(C)C)CN3C)n2)cc1,-7.192%
18,O=C1CO[C@H]2CN(S(=O)(=O)c3ccccc3)C[C@H]2N1Cc1ccccn1,1.166%
19,CCOCCCNc1nc(O)cc(C2CC(=O)N(C)C2)n1 (configuration not stated),-9.932%
20,COc1cccc(F)c1C(C)NC(=O)NCc1cc(C(C)C)no1 (configuration not stated),-6.055%
21,CC(C)CC(O)C1CCN(C(=O)c2ccc(C(F)(F)F)nc2O)CC1 (configuration not stated),-33.24%
22,Cc1[nH]c2ccc(C#N)cc2c1CCNc1ncnc2c1CCNCC2,9.456%
23,O=c1[nH][nH]cc1-c1ccnc(NCCc2cccnc2)n1,116.1%
24,CCS(=O)(=O)N(C)C(=O)c1cc(C)n(-c2cccc(OC)c2)c1C,-13.82%
25,O=C(O)c1nn(CC2CC2)c2c1CN(S(=O)(=O)c1cccnc1)CC2,-14.04%
26,CC(C)CCC(C)NC(=O)c1ccc(OCC(N)=O)cc1 (configuration not stated),-5.752%

row,Structure (SMILES),Percent Effect
1,CNc1nc(C)c(C(=O)N2CCCCC2CCc2ccccc2)s1 (configuration not stated),-0.1409%
2,Nc1nc2c(c(=O)[nH]1)CCN(C(=O)c1cccc3nccnc13)C2,6.132%
3,O=C(O)C(F)(F)F.O=C(O)C(F)(F)F.c1csc(CN2CCCC3(COCCN(Cc4c[nH]nn4)C3)C2)c1 (configuration not stated),-6.971%
4,CC(C)(NCc1cccc(C(N)=O)c1)c1ccc2c(c1)OCO2,2.76%
5,Cc1ccc(-c2ncc(CNc3cnccc3CO)s2)cc1,-6.325%
6,CC(C)(C)c1nc(CN2CCOC(Cn3cncn3)C2)cs1 (configuration not stated),103.7%
7,NCCc1nc(N[C@@H](CO)c2ccccc2)c2ccccc2n1,20.3%
8,CNC(=O)COc1ccccc1CNC1CCc2ncnn2C1 (configuration not stated),-1.235%
9,Cn1cc(C2CC(=O)NC23CCN(C(=O)Cc2ccccn2)CC3)cn1.O=C(O)C(F)(F)F (configuration not stated),105.4%
10,Cc1cc(C(=O)N2CCCC2)ccc1NCCO,-9.298%
11,Cc1ncc2c(n1)CN(CC(=O)N1CCc3sccc3C1)CC2,-8.865%
12,CCn1ccnc1CN(C)C1CCCN(CCCc2ccccc2)C1 (configuration not stated),28.9%
13,O=C(CNCCn1cccn1)NCC1(c2ccccc2)CCC1,123.8%
14,CCOCCOC(C)C(=O)Nc1ccc2ccn(CCN(C)C)c2c1 (configuration not stated),3.941%
15,O=C1CN(S(=O)(=O)CC(F)(F)F)CC(O)CN1CCCc1ccccc1 (configuration not stated),73.93%
16,CN1CCN(Cc2ccccc2CNC(=O)c2ccc(Br)cc2)CC1,1.874%
17,CCSc1nc(N)c(NC(=O)c2ccc(OC)c(OC)c2)c(=O)[nH]1,-7.588%
18,O=C(O)c1ccc(CCNC(=O)C2(O)Cc3ccccc3C2)cc1,0.991%
19,CC(C)(C)c1ncc(CNc2ccn(CCc3ccncc3)n2)s1,6.667%
20,Cc1ccc(CC(=O)N2CCOC(c3nc(C)n[nH]3)C2)cn1 (configuration not stated),12.26%
21,CC(C)(C)CC(=O)N1[C@@H](c2ccco2)[C@@H](CO)C[C@]12CCCCNC2=O,102.1%
22,CS(=O)(=O)N1CCC(n2nnn(-c3ccccc3)c2=O)CC1,113.8%
23,Cc1ccc(C(=O)N(C)CCNS(C)(=O)=O)cc1Br,-2.447%
24,CCN1C(=O)CC(c2cnn(C)c2)C12CCN(C(=O)c1ccoc1)CC2 (configuration not stated),0.4401%
25,CCN(c1ccccc1)S(=O)(=O)c1cc(C(=O)O)cc2c1CCC2,1.015%
26,Cc1occc1-c1nc(NC2CCCC2)ncc1-c1ccccn1,77.82%

row,Structure (SMILES),Percent Effect
1,CN(CC(=O)NCc1cc2ccccc2o1)S(C)(=O)=O,6.61%
2,CN(C)CCN1CCN(C)c2nc(-c3ccccc3)ncc2C1=O,101.9%
3,Cn1cc(C#N)cc1C(=O)NC1(C#N)CCSCC1,-2.619%
4,CCOC(C)C(=O)N(C)C1CCN(c2ccc(OC)cc2)CC1 (configuration not stated),-2.729%
5,Cc1cc(N2CCC(c3nnc(CN(C)C)n3C3CC3)CC2)ccn1,1.365%
6,CC(C(=O)NCc1ccnc(OCC(F)(F)F)c1)n1cncn1 (configuration not stated),8.582%
7,Cc1nc(N2CCOCC2)nc2c1CCN(Cc1cccnc1)CC2.O=C(O)C(F)(F)F,-14.62%
8,CC(C)COC(C)C(=O)N1CCCC1 (configuration not stated),-7.961%
9,CN(C)CC(=O)N1CCC2(CC1)COCCN(c1ncccn1)C2,104.4%
10,O=C(CCCc1cn[nH]c1)N1C[C@@H](CN2CCCC2)C[C@H](CO)C1,-0.9744%
11,COc1ccc(C2CCCN2c2cnc3ccccc3n2)c(OC)c1 (configuration not stated),8.411%
12,CCOC(=O)NC1CCCN(c2cncc(Br)c2)C1 (configuration not stated),-1.321%
13,O=C1CCCN1CCc1noc(-c2ccsc2)n1,1.002%
14,NCC(=O)N1CCC(c2cccc(Oc3ccccc3)n2)CC1,130.3%
15,CS(=O)(=O)N1CCCC(n2nnn(-c3ccccc3)c2=O)C1 (configuration not stated),149.4%
16,CNc1ncccc1CN1CCC1c1cc(N)nc(C)n1 (configuration not stated),93.93%
17,OCC1CCCN1c1cc(N2CCN(c3ccccn3)CC2)ncn1 (configuration not stated),2.004%
18,COc1ccc2nc(C3CC3)cc(C(=O)NCc3noc(C)n3)c2c1,1.07%
19,O=C(O)C(c1ccc2c(c1)OCCO2)N1CCC(N2CCSCC2)CC1 (configuration not stated),114.8%
20,OC1(CNc2ccc(Br)cn2)CCC1,-10.9%
21,COc1cccc(CNC(C)c2ccc(-n3ccnc3)cc2)c1OC.Cl (configuration not stated),1.707%
22,Cc1cc(-c2cnn(CCNC(=O)c3cccnc3)c2C2CC2)on1.Cl,-6.458%
23,O=C(Cc1ccsc1)N1CCn2cc(Cn3cncn3)nc2C1,4.087%
24,COc1cc(C)nc(N2CCN(Cc3nccn3C)CC2)n1,16.21%
25,CC(C)CCC(=O)NC(C#N)CC(C)C (configuration not stated),5.343%
26,CO[C@H]1C[C@@H]2CN(C(=O)c3ccc(C)s3)C[C@@H]2C1,128.5%

row,Structure (SMILES),Percent Effect
1,CN(C)C(CNS(=O)(=O)c1cnn(C)c1)c1cccc(F)c1 (configuration not stated),6.578%
2,CS(=O)(=O)NCc1ccc(NC(=O)CC2=CCCCC2)cc1,0.7476%
3,Cc1nnc(CN2CCOC(c3ccc(Cl)c(Cl)c3)C2)o1 (configuration not stated),7.568%
4,CC(=O)NCc1ccc(S(=O)(=O)NC(=O)c2ccc3c(c2)CCO3)s1,-11.39%
5,Cc1noc([C@H]2C[C@H]3OCC[C@H]3N(C3CCC3)C2)n1.O=C(O)C(F)(F)F,110.4%
6,Cc1c[nH]c(CN2CCOC(c3ccc(F)cc3)C2)c(C)c1=O (configuration not stated),1.733%
7,O=C(NCC1CC1)C1CCC2(CCN(C(=O)c3cnccn3)CC2)O1 (configuration not stated),100.2%
8,O=C(Cn1c(=O)oc2ccccc21)N1Cc2cnn(CCO)c2C1,-5.203%
9,CC(C)N1CCC(c2cnc(-c3cncnc3)cn2)CC1,77.04%
10,CC(=O)Nc1nc(CN(C)CC2CCCN2c2cccnn2)cs1 (configuration not stated),10.35%
11,Cc1cccnc1C(NC(=O)CNC(=O)c1ccoc1C)C(C)C (configuration not stated),-9.405%
12,O=C(c1cnccn1)N1CC[C@H]2[C@H]1CCN2S(=O)(=O)C1CC1,-1.574%
13,O=C1NCC2(CCCN(Cc3ccc(F)cc3)C2)Oc2ccccc21 (configuration not stated),110.4%
14,O=C(O)C(F)(F)F.O=C(c1cccs1)N1CCC[C@]2(C[C@@H](OCc3ccncc3)CO2)C1,-0.9808%
15,O=C(c1ccc2ccccc2c1)C1CCCN(C(=O)Cn2cnnn2)C1 (configuration not stated),-17.21%
16,CCN(CC)C(=O)c1cnc(Sc2nccn2C)c(Cl)c1,-3.996%
17,O=C(NCCN1CCOCC1)c1ccc(-c2ccccc2)[nH]c1=O,-12.34%
18,Cc1ncc(-c2ccccn2)c(CCNC(=O)CCC2CCCO2)n1 (configuration not stated),93.7%
19,OCCOc1nc(-c2ccccc2Cl)no1,-14.24%
20,CCOCCN1CCC(c2cncc(C)n2)CC1,133%
21,CC(C)N(Cc1nc2c(cnn2C)c(=O)[nH]1)c1ccccc1,-5.677%
22,O=C(c1n[nH]c(=O)c2ccccc12)N1CCCC1Cn1cccn1 (configuration not stated),110.2%
23,CC(C)Nc1cccc(C(=O)NCC(O)c2cccc(F)c2)c1 (configuration not stated),-13.04%
24,CNCC(=O)N1CCC(c2cccc(Oc3ccccc3)n2)CC1,178.2%
